Laboratory results reported in PubChem BioAssay (Tox21).
Results filed as inconclusive are left out. A number with no mark means an inactive call. The source made the active and inactive calls. Calls follow the shape of the dose curve; as a rule, active = well fitted activation curve with a large enough effect in the signal ratio in the repeat runs (not every such curve was filed as active); inconclusive = weak or mixed curves; inactive = flat fitted curve, though single readings scatter; the % refers to the signal ratio.

test: qHTS assay to identify small molecule agonists of H2AX (AID 1224845); conditions: CHO-K1 phospho-H2AX Ser139 HTRF, 3 h; series mostly up to 154 µM; activation (H2AX phosphorylation): at the top concentration
Source text: National Center for Advancing Translational Sciences [NCATS]
NIH Chemical Genomics Center [NCGC]
U.S. Environmental Protection Agency [EPA]
National Institutes of Environmental Health Sciences [NIEHS]
National Toxicology Program [NTP]
U.S. Food and Drug Administration [FDA]
HTRF phospho-H2AX (Ser139) assay (Cisbio Bioassays, US) enables the quantitative detection of the histone variant H2AX when phosphorylated on serine 139. When double-stranded DNA breaks, either by ionizing radiation or endogenous physiological processes, H2AX becomes phosphorylated at Ser139. This phospho-Ser139 serves as a sensitive biomarker for the detection of such breaks, localizing the site of DNA repair. So, HTRF phospho-H2AX Ser139 is a pertinent assay to study genome stability, the cell cycle, DNA repair, and it serves as a biomarker for cancer, and to understand aging. Wild type CHO-K1 cells were used to identify the inducers of Phospho-H2AX Ser 139 from the Tox21 10K compound collections.
Tox21 Assay Protocol Summary:
The CHO-K1 cells suspended in culture medium containing 10% FBS were dispensed at 1000 cells/ 3 ul/well in 1536-well white wall/solid bottom plates (Greiner Bio-One North America, NC) using a Multidrop Combi (Thermo Fisher Scientific Inc., Waltham, MA). After the assay plates were incubated at 37C overnight, 23 nl of compounds at 15 concentrations (from 5-48 columns) or positive control (from 1 to 4 columns) were transferred to the assay plates using a Pintool station (Wako, San Diego, CA) into each well resulting in a final DMSO concentration of 0.76%. After 3hr incubation at 37C, 1 uL/well Supplemented Lysis buffer (diluted 100 fold blocking reagent in lysis buffer) (HTRF Phospho-H2A.X (S139) Assay kit from Cisbio US Inc., Bedford, MA) was added using a Flying Reagent Dispenser (FRD) (Aurora Discovery, CA). After 10sec spin at 1000 rpm in a plate centrifuge, the assay plates were incubated at room temperature for 30 min. Then followed by the addition of 1 uL/well detection buffer (containing a mixture of two antibodies, one labeled with cryptate, Anti pH2AX (S139)-K and another labeled with d2, Anti H2AX-d2) using FRD. After incubation at room temperature for 24 hr, the time resolved fluorescence at excitation 320 nm and emissions at 665 nm and 620 nm was measured using an Envision plate reader (PerkinElmer, Waltham, MA).
% is scaled to controls: 0 for no effect and ±100 for the full control effect; potency is read from the fitted curve at half-maximal effect.

Structure (SMILES)	activation (H2AX phosphorylation)	Potency
C=CC(C)(CCC=C(C)C)OC(=O)CC (stereo not given)	-1.73%	
CO/N=C(\C(=O)N[C@@H]1C(=O)N2C(C(=O)O)=C(CSc3nc(=O)c(O)nn3C)CS[C@H]12)c1csc(N)n1	-0.283% [at 70.9 µM]	
O=C(CO)[C@@H](O)[C@H](O)[C@@H](O)CO	-2.25% [at 70.9 µM]	
CCCCCCC#CC(=O)OC	0.105%	
CC(=O)N1C[C@H](O)C[C@H]1C(=O)O	-1.43% [at 70.9 µM]	
CCC(=O)OCc1ccccc1	-1.48%	
O=C(O)CNC(=O)c1ccccc1	-2.05% [at 70.9 µM]	
C[N+](C)(C)CCCCCCCCCC[N+](C)(C)C	-1.19% [at 70.9 µM]	
C[N+]12CCC(CC1)C(OC(=O)C(O)(c1ccccc1)c1ccccc1)C2 (stereo not given)	0.76% [at 70.9 µM]	
C=COC(=O)C(C)(CC)CCC(C)C (stereo not given)	0.588%	
CCCC(C)C(=O)OCC (stereo not given)	-4.29%	
Cc1ncc([C@@H](CCCCCCc2ccc3c(n2)NCCC3)CC(=O)O)cn1	0.447%	
Cc1onc(-c2c(Cl)cccc2Cl)c1C(=O)Cl	-1.3% [at 70.9 µM]	
Clc1cc(Cl)c(Cl)nc1Cl	0.445%	
Cc1ccc(-c2ccccc2C#N)cc1	-2.11% [at 70.9 µM]	
CC12CCC(C(=O)C1=O)C2(C)C (stereo not given)	1.5%	
CC(C)CC(C)(N)C#N (stereo not given)	-2.46%	
CC[C@H]1OC(=O)[C@H](C)[C@@H](O[C@H]2C[C@@](C)(OC)[C@@H](O)[C@H](C)O2)[C@H](C)[C@@H](O[C@@H]2O[C@H](C)C[C@H](N(C)C)[C@H]2O)[C@](C)(OC)C[C@@H](C)C(=O)[C@H](C)[C@@H](O)[C@]1(C)O	-1.28%	
CCO[Si](OCC)(OCC)c1ccccc1	-2.01%	
COCCOCC(OC)OC	0.534% [at 70.9 µM]	

Structure (SMILES)	activation (H2AX phosphorylation)	Potency
O=C(O)CNC(=O)c1ccc(CO)o1	1.88%	
Cc1cccc(C)c1NC(=O)CC12CCCN1CCC2	-0.208% [at 70.9 µM]	
CC(=O)Nc1ccc(OCC(O)CNC(C)C)cc1 (stereo not given)	-0.373% [at 70.9 µM]	
CCOc1c(N2CCOCC2)cnn(C)c1=O	-2.14% [at 70.9 µM]	
Nc1ccn([C@@H]2O[C@H](CO)[C@@H](O)C2O)c(=O)n1 (stereo not given in full)		56.6 µM (active)
CCOC(=O)COc1cc(-n2ncc(C(F)(F)F)c(C)c2=O)c(F)cc1Cl	0.173%	
CCCCCC(C)N (stereo not given)	-5.99% [at 70.9 µM]	
COc1cc(-c2ccc(=O)[nH]n2)ccc1OC(F)F	3.31% [at 70.9 µM]	
C[N+]1(CC2COC(c3ccccc3)(c3ccccc3)O2)CCCCC1 (stereo not given)	-1.86% [at 31.6 µM]	
NC(=O)NC1N=C([O][Al])NC1=O (stereo not given)	0.601% [at 70.9 µM]	
COC(=O)C1=C(C)NC(C)=C(C(=O)OC(C)C)C1c1cccc2nonc12 (stereo not given)	0.273% [at 70.9 µM]	
CN(C)CCCCCCN(C)C	0.0954%	
CCCO[Si](OCCC)(OCCC)OCCC	2.23%	
O=C(CO)[C@@H](O)[C@H](O)[C@H](O)CO	-2.5%	
CC(=O)NC(=O)c1ccccc1O	0.258% [at 70.9 µM]	
NC(CCC(=O)O)C(=O)O (stereo not given)	-3.77%	
CCOCC(C)O (stereo not given)	-2.96%	
CC(C)=CCC/C(C)=C/C#N	-0.871%	
CCN(C=O)CC	-0.417%	
CC(C)(CCC(=O)O)C(=O)O	-0.959%	
